An excerpt weighted towards active compounds, which were near 1.6% of everything screened.
KCNQ2 pot: potentiators of rat KCNQ2 potassium channel. B-score at 10 µM. CHO-K1 KCNQ2, FluxOR thallium flux fluorescence; hits give high values. hit rate 0.54% among 310,000. O88943. AID 2239;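 active means fluorescence ratio B-score at least 3 SD of library B-scores, with initial fluorescence B-score within 3 of them, cut at about 5.3 in these data; same plate scores as AID 2156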;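 further: B-score of peak minus minimum over baseline fluorescence ratio after K+ and Tl+ stimulus; positive B-score means potentiation of KCNQ2 with more thallium influx and brighter signal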
Target sequence (O88943 whole entry, looked up): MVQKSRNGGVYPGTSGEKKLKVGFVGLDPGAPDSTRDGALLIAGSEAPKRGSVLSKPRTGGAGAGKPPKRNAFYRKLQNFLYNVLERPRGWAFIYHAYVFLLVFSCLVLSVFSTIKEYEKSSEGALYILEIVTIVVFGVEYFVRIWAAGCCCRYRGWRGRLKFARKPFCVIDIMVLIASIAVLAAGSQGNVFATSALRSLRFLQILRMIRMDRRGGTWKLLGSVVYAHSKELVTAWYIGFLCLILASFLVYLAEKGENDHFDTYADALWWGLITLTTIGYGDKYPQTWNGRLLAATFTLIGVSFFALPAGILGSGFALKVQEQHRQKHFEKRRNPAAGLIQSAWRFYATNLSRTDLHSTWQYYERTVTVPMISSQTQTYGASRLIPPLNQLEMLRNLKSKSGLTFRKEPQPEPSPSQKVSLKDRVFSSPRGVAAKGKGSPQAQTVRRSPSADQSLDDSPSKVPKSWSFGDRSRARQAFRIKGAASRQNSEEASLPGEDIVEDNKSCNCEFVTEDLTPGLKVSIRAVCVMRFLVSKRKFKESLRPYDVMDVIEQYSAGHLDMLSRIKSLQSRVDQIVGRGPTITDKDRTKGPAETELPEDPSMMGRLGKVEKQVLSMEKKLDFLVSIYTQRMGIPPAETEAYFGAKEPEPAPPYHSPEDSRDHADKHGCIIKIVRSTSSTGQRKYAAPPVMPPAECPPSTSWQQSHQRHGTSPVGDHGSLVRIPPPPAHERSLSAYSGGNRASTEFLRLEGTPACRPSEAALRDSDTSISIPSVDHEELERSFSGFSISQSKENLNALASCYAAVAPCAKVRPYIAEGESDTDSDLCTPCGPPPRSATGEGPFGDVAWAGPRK
KCNQ2 block: blocks the rat KCNQ2 potassium channel | O88943 | CHO-K1 KCNQ2, FluxOR thallium flux, 20 min; hits give low values | B-score at 10 µM | hit rate 1.1% among 310,000;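 active means fluorescence ratio B-score at most minus 3 library SDs, with starting brightness B-score within 2 library SDs, cut at about -5.5 in these data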
An asterisk follows results filed as active; i = inactive; . = no result given.

SMILES | KCNQ2 pot | KCNQ2 block
CC(Oc1ccccc1)C(=O)Nc1cccc(-c2nc3ccccc3[nH]2)c1 (configuration not stated) | -5.6 | -5.6*
Cc1cc(C)c2nc(NCCCNC(=S)NCCCN(C)C)c(C#N)cc2c1 | -7.3 | -7.3*
O=C(CSc1ccc(-c2ccc(F)cc2)nn1)NC1CCCCC1 | 0.71 | i
CC(=O)c1c(C)oc2ccc(NS(=O)(=O)c3ccc(C)cc3)cc12 | 0.34 | i
O=P(Cc1ccccc1)(c1ccccc1)c1ccccc1 | . | i
CC(CCc1ccccc1)NS(=O)(=O)c1ccc(Cl)c(C(=O)O)c1 (configuration not stated) | . | i
CN(C)/C=C1/N=C(c2ccccc2)OC1=O | 1.4 | i
CCCn1cc(S(=O)(=O)c2ccc(F)cc2)c(=O)c2cc(OCC)ccc21 | 0.52 | i
CC1CCN(C(=O)c2ccccc2SCC(=O)NCC2CCCCC2)CC1 | -6 | -6*
Cc1ccc(N2CC(C(=O)Nc3ccc(S(=O)(=O)N4CCOCC4)cc3)CC2=O)cc1Cl (configuration not stated) | 2 | i
C/C(=N\OCC(=O)OCC(=O)NC(=O)c1ccc(OC(F)F)cc1)c1ccc2c(c1)OCO2 | 0.25 | i
CCc1ccc2[nH]c(=O)c(C(c3nnnn3CC3CCCO3)N3CCCc4ccccc43)cc2c1 (configuration not stated) | 7.2* | i
Cc1ccc(S(N)(=O)=O)cc1NC(=O)C1CC2CCC1C2 (configuration not stated) | . | i
COc1cccc(NC(=O)n2nc(N)cc2-c2ccc(Cl)cc2)c1 | -5.7 | -5.7*
CC(=O)NCCn1c(SCc2cccc([N+](=O)[O-])c2)nc2ccccc2c1=O | 0.96 | i
C=CC[C@H]1CC(C)=C[C@H](CC=C)N1C(=O)c1cc(COc2ccccc2SC)on1 | -5.6 | -5.6*
CCC(C)n1c(=S)[nH]c2ccccc2c1=O (configuration not stated) | 6.8* | i
Cc1ccc(-c2cc(-c3ccc(C)o3)nc(N)c2C#N)cc1 | . | i
CC(NC(=O)c1ccco1)C(=O)N1CCN(C(c2ccccc2)c2ccccc2)CC1 (configuration not stated) | . | i
CC(C)(C)c1ccc(S(=O)(=O)/N=C2\C=C(NS(=O)(=O)c3ccccc3)C(=O)c3ccccc32)cc1 | -6.1 | -6.1*
CC(C)CCN1CC(=O)N2Cc3[nH]c4ccccc4c3C[C@H]2C1=O | -7.2 | -7.2*
CC(C)S(=O)(=O)C1=NSC2=NC(=O)/C(=C\c3ccc(-c4ccccc4)o3)C(=N)N21 | -5.9 | -5.9*
Cc1ccc(-c2[nH]ncc2C(=O)c2ccccc2C)c(O)c1 | 0.47 | i
O=C1CC(c2ccccc2)CC(O)=C1C=NCc1ccccc1Cl (configuration not stated) | . | i
O=C(NC(=S)Nc1nc2ccccc2s1)c1cccs1 | 6.8* | i
SMILES | KCNQ2 pot | KCNQ2 block
Cc1cccc(N(C)c2ncnc3onc(-c4ccc(F)cc4)c23)c1C | 1.9 | i
O=C(c1cc(C(=O)NCCc2ccccc2)c(=O)n(CCc2ccccc2)c1)c1cc(Cl)ccc1O | -6.4 | -6.4*
CCc1cccc(NC(=O)C2CCCN(S(=O)(=O)c3cccnc3)C2)c1 (configuration not stated) | 0.24 | i
Cc1cc(=O)c(C(=O)O)nn1-c1ccccc1Cl | 0.5 | i
O=C(NC(=S)Nc1ccccc1F)C1CCCCC1 | . | i
COc1ccc(CCNC(=O)CN2CCCc3ccccc32)cc1OC | . | i
Cn1c(CNC(=O)CNC(=O)c2ccc(C(C)(C)C)cc2)cc(=O)n(C)c1=O | 0.14 | i
CCC(CC)NC(=O)c1oc2ccccc2c1COc1ccccc1 | . | i
COc1ccc(C(O)(CCN2CCOCC2)c2ccccc2)cc1 (configuration not stated) | 1.5 | i
Cc1ccc(NC(=S)NCC(C)CSc2ccc(Cl)cc2)cc1 (configuration not stated) | 13* | i
CCO/C(C)=N/n1c2nc3ccccc3nc2c2c(=O)n(CC(C)C)c(C)nc21 | -5.6 | -5.6*
O=C(NNC(=O)c1ccc2ncccc2c1)c1ccc(Cl)cc1 | 8.1* | i
COc1ccc(C)cc1Nc1n[n+](-c2ccccc2)c(-c2ccc(C(=O)O)cc2)s1 | 0.64 | i
CCc1ccc(C(C(=O)NC2CCCC2)N(Cc2cccnc2)C(=O)c2csnn2)cc1 (configuration not stated) | . | i
Cc1ccc(N=Nc2ccc(O)cc2)c(Br)c1 | -5.7 | -5.7*
Nc1c2c(nn1-c1ccc(F)cc1)CSC2 | . | i
CCOC(=O)C1=NNC(C(=O)c2ccccc2)C1c1ccc(C)cc1 (configuration not stated) | . | i
C=CCNCCOCCOc1ccc(Cl)cc1C(C)(C)C | . | i
COc1ccc(-c2cc(C(F)(F)F)n3nc(C(=O)NCc4ccco4)cc3n2)cc1OC | -5.6 | -5.6*
COC(=O)CN(c1ccccc1)S(=O)(=O)c1ccc(F)cc1 | 0.02 | i
O=C(N/N=C/c1cccc([N+](=O)[O-])c1)C1CC1c1ccccc1 (configuration not stated) | 15* | i
COc1ccc(S(=O)(=O)N2CCc3ccccc32)cc1C(=O)O | . | i
N#C/C(=C\c1cccc(O)c1)C(=O)N1CCCCC1 | . | i
COc1ccc(CCNC(=O)CCCn2ncn3c(cc4occc43)c2=O)c(OC)c1 | 0.7 | i
COCCCNCCCOc1ccc(C(C)(C)c2ccccc2)cc1 | 0.52 | i
SMILES | KCNQ2 pot | KCNQ2 block
Cc1cc([N+](=O)[O-])nn1CC(=O)NCCc1c[nH]c2ccccc12 | . | i
O=C(c1cccc2ccccc12)C1CCCN(C(=O)c2ccc(N3CCOCC3)cc2)C1 (configuration not stated) | . | i
CCN(Cc1ccccc1)C(=O)Cn1c(=O)n(CCC(=O)N2CCCCC2)c(=O)c2sccc21 | . | i
Cc1cc2oc(=O)cc(CN3CCc4ccccc43)c2cc1Cl | -6.4 | -6.4*
CCOc1ccc(-c2nc(C#N)c(N3CCN(Cc4ccccc4)CC3)o2)cc1 | -6.2 | -6.2*
Cc1ccccc1CN1CCC(n2nccc2NC(=O)CCCc2ccccc2)CC1 | 0.07 | i
Cc1cc(OCC(=O)Nc2ccc(CN3CCOCC3)cc2)c2c(C)c(C)c(=O)oc2c1 | . | i
CCOC(=O)C1C(=O)C=C(c2ccc([N+](=O)[O-])cc2)CC1c1ccccc1 (configuration not stated) | . | i
Cc1ccc(C(=O)NNC(=O)c2ccccc2O)cc1S(=O)(=O)N1CCCCC1 | . | i
C=C1CCN([C@@H](Cc2ccccc2)C(=O)NCc2ccc(Cl)cc2)S(=O)(=O)c2ccccc21 | -6 | -6*
O=C(O)c1ccccc1NS(=O)(=O)c1cccc(-n2sc3ccccc3c2=O)c1 | 13* | i
Cc1cccc2sc(NNC(=O)c3cc(=O)c4ccccc4o3)nc12 | 0.27 | i
COc1ccc(C2NC(C(=O)O)Cc3c2[nH]c2ccccc32)cc1CN1CCN(c2ccc(F)cc2)CC1 (configuration not stated) | -5.7 | -5.7*
CCOc1ccc(NC(=O)C2CCN(C(=O)C3CC(=O)N(c4ccc(C)cc4)C3)CC2)cc1 (configuration not stated) | 0.67 | i
Cc1ccc(F)c(N=Cc2c(O)c3ccccc3oc2=O)c1 | . | i
COc1ccc(CCNC(=O)CCNC(=O)c2ccc([N+](=O)[O-])cc2)cc1 | 0.66 | i
O=C(NNc1ccccc1[N+](=O)[O-])Nc1cccc(Cl)c1 | . | i

Screening data from PubChem BioAssay.
